This passage reports inhibition results from PubChem BioAssay.

The term inhibition denotes the relative decrease from the control value, in per cent.

A number with no mark means an inactive call. The rule behind the calls is not given here.

In this assay the target is Pantothenate synthetase (Mycobacterium tuberculosis (strain ATCC 25618 / H37Rv)) (UniProt P9WIL5). Put plainly: Coupled enzyme confirmation of inhibitors against recombinant Mtb PanC (AID 375).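 Note: 0% = full reaction with vehicle and 100% = no enzyme background.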 The following applies: coupled enzyme assay; at 10 µM, hits give high values.
Chain of Pantothenate synthetase (Mycobacterium tuberculosis (strain ATCC 25618 / H37Rv)) (P9WIL5 whole entry, looked up): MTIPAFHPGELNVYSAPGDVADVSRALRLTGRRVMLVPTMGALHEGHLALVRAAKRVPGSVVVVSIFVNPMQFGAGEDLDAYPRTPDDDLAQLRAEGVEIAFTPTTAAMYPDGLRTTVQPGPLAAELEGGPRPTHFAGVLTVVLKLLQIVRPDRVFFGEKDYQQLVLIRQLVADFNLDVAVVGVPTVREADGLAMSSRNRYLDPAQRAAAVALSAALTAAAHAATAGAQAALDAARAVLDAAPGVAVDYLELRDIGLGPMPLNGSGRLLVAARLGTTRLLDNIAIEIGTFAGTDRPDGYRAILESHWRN
Turning to `CC(=O)Oc1cccc2c1C(=O)c1c(OC(C)=O)cc(C(=O)O)cc1C2=O`, the inhibition is 2%.
The figure for `CS(=O)(=O)N(CC(=O)Nc1ccc2c(c1)OCCO2)Cc1ccccc1` is 2%.
The figure for `CN(C)c1cc(NC(=O)CN2CCOCC2)c2ccccc2n1` is 3%.
For the molecule `COC(=O)c1cc(Br)c(=O)n(CCC2=CCCCC2)c1`, the inhibition was 0%.
Take `O=C(COC(=O)c1cc(S(=O)(=O)N2CCOCC2)ccc1O)NCC1CCCO1` (centres undefined): the inhibition is 15%.
For `Nc1nc(SCCOc2ccccc2)n[nH]1`, the inhibition was 0%.
The figure for `CCc1nc(SCc2cc(Cl)ccc2OC)n[nH]1` is 0%.
Take `O=C(CN1CCN(Cc2ccc3c(c2)OCO3)CC1)N1CCc2[nH]c3ccc(F)cc3c2C1`: the inhibition was 0%.
Regarding `CCC(C)NC(=O)CSC1=Nc2ccccc2C2=NC(CC(=O)NCc3ccccc3)C(=O)N12` (centres undefined), the inhibition is 0%.
For `CC1=C(C#N)C(c2ccoc2)C(C(=O)OCc2ccccc2)=C(N)S1` (centres undefined) the value was 5%; for `Cc1noc(C)c1S(=O)(=O)N1CCC(C(=O)N2CCN(Cc3ccc4c(c3)OCO4)CC2)CC1`, 0%.
`CCN(CCCNC(=O)CC1Oc2ccc(C)cc2NC1=O)Cc1ccccc1` (centres undefined): the inhibition is 0%.
Take `O=C(Nc1ccccc1)N(Cc1cccnc1)Cc1ccco1`: the inhibition is 0%.
Regarding `CCCCc1c(O)nc(N2CCN(Cc3ccccc3)CC2)[nH]c1=O`, the inhibition is 7%.
As for `Cc1ccccc1Cn1nc(C)c(NC(=O)c2noc3c2CCCC3)c1C`, the inhibition is 5%.
The figure for `COC(=O)c1ccccc1NC(=O)C1CC(=O)N(c2ccccc2)C1` (centres undefined) is 4%; for `COc1ccc(CN(CC(=O)NCC2CCCO2)C(=O)CNS(=O)(=O)c2ccc(C)cc2)cc1` (centres undefined) it is 9%; for `C=CCn1c(=O)c2ccccc2n2c(SCC(=O)Nc3cc(C)on3)nnc12` it is 0%.
For `N#CCC(=O)N1CCn2c1nc1ccccc12` the value was 0%.
The figure for `COC(=O)C1=C(CSCc2ccco2)NC(=O)NC1c1cc(C)ccc1C` (centres undefined) is 3%; for `Cc1ccc(-c2[nH]nc3c2C(c2ccc(OC(=O)N4CCOCC4)cc2)C(C#N)=C(N)O3)cc1` (centres undefined) it is 2%.
On to `CCOC(=O)N1CCC(N(CCCOC)C(=O)Nc2ccc(CC)cc2)CC1`, for which the inhibition was 0%.
With `COc1ccc2c(C)nc(Nc3nc(C)cc(C)n3)nc2c1`, the inhibition is 6%.
For `Cc1cc(C)cc(-n2ccnc2SCC(=O)Nc2ccc3c(c2)OCCO3)c1` the value was 0%.
`Cc1ccccc1-c1nc(CN2CCC(C(=O)NCCCN3CCCC3)CC2)c(C)o1`: the inhibition is 0%.
For `CCOC(=O)N1CCC(Nc2c(-c3ccc(C)cc3)c(=O)c2=O)CC1` the value was 0%; for `O=C(O)CCC(=O)Nc1nc(-c2ccccc2)cs1`, 0%.
On to `O=C(N1CCCCCC1)N1CCN(C(=O)N2CCOCC2)CC1`, for which the inhibition is 0%.
The figure for `CC(C)(NC(=O)N1CCCC1)c1cccc(C(C)(C)NC(=O)N2CCCC2)c1` is 0%.
As to `CO[C@H]1C[C@@H]2CC[C@@H](C)[C@@](O)(O2)C(=O)C(=O)N2CCCC[C@H]2C(=O)O[C@H]([C@H](C)C[C@@H]2CC[C@@H](O)[C@H](OC)C2)CC(=O)[C@H](C)C=C(C)[C@@H](O)[C@@H](OC)C(=O)[C@H](C)C[C@H](C)C=CC=CC=C1C`, the inhibition was 0%.
For `CC(=O)OCC[N+](C)(C)C` the value was 0%.
For `CC(C)(C)NC(=O)Nc1ccccc1C(N)=O` the value was 5%; for `CCOC(=O)c1ccc(N2C(=O)CC(N3CCN(C/C=C/c4ccccc4)CC3)C2=O)cc1` (centres undefined), 2%.
As to `Clc1ccc(-n2ncc3c(NCCCn4ccnc4)ncnc32)cc1`, the inhibition is 0%.
For `COc1ccc(C(=O)Nc2cccnc2)cc1C(=O)Nc1cccnc1` the value was 0%.
The figure for `CCCc1cc(C(=O)Nc2sc(C)c(C)c2C(=O)OCC)no1` is 3%.
For `CCCCc1ccc(NC(=O)COCC)cc1` the value was 0%.
For the molecule `CC(=O)c1c(C)nn(C(C)CC(=O)O)c1C` (centres undefined), the inhibition was 0%.
The figure for `COc1ccc(C(=O)NCCn2ccc3ccccc32)c(OC)c1` is 5%.
